A selection: hits, their analogues and other compounds. The true share with any hit is near 4%.
KKLEB tox – reduces viability of KKLEB cystic fibrosis airway cells; KKLEB CF airway cells viability, ATPlite luminescence, overnight; active compounds read low; cells stimulated with P. aeruginosa culture filtrate; 360,000 compounds, 0.36% hits; activity change (cytotoxicity), % at 5 µM;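 active = corrected activity change at or below -50% at 5 µM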
TROY signal inh – TROY signaling inhibition. Q293 LMP1-TROYcd NF-kB luciferase reporter, 4 h. inhibition, % at 10 µM. 360,000 compounds, 0.98% hits;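 active = compounds whose plate-normalised and pattern-corrected inhibition of the luciferase reporter signal at the single screening dose is 50% or more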
Peg3 prom inh-1 – Peg3 promoter activity inhibition. HeLa PEG-Prom luciferase reporter, luminescence, overnight. inhibition, % at 20 µM. 360,000 compounds, 1.7% hits. AID 588405;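 active = inhibition of at least 50% at 20 µM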
CF NFkB block – blocks PAF-induced NF-kB reporter in cystic fibrosis cells; KKLEB NF-kB-GFP reporter, GFP fluorescence overnight; inhibition, % at 5 µM; 360,000 compounds, 0.86% hits;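 active = at least 50% inhibition at 5 µM, scaled per plate between neutral and stimulator controls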;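 note: PAF is a Pseudomonas aeruginosa culture filtrate used as stimulus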
TWEAK Fn14 block – inhibitors of TWEAK-Fn14 interaction signaling. TWEAK-stimulated Fn14 reporter cells, luciferase luminescence, 8 h. inhibition, % at 10 µM. 360,000 compounds, 2% hits. AID 1159606; in the data active = inhibition above about 50%
HIF-2a inh – HIF-2a inhibition; 786-0 RCC cells HIF-2a reporter, luciferase luminescence, overnight; inhibition, % at 18.8 µM; 360,000 compounds, 0.72% hits; AID 624352;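 active = inhibition of the luminescence signal of 40% or more relative to plate controls, in a single-dose primary screen at 18.75 µM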
Peg3 prom inh-2 – Peg3 promoter inhibition confirmation; shares compounds with Peg3 prom inh-1; HeLa PEG-Prom luciferase reporter, luminescence, overnight; inhibition, % at 20 µM; 1,300 compounds, 84% hits; AID 602417;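 active = at 20 µM dose, 40% or more inhibition averaged across four replicates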
Large screens that a line does not name were inactive (follow-up assays come after a bar, where shown).

Cc1cc(C)nc(NC(=O)CCCC(=O)O)c1	none
O=[N+]([O-])c1ccc(Cc2ccccn2)c([N+](=O)[O-])c1	none
O=S(=O)(CC(CN1CCCCC1)N1CCCCC1)c1ccccc1 (centres undefined)	Peg3 prom inh-1 67 | Peg3 prom inh-2 88
O=C(C[C@H]1C[C@@H]2c3cc(NS(=O)(=O)c4ccccc4)ccc3O[C@@H]2[C@H](CO)O1)N1CCOCC1	none
Cc1ccc(C(=O)N2CCN(c3ccc([N+](=O)[O-])c(NCc4cccnc4)c3)CC2)cc1	Peg3 prom inh-1 56 | Peg3 prom inh-2 48
CCn1ccc(C(=O)Nc2ccc3c(c2)CCC3)n1	none
C[C@@H]1CN([C@H](C)CO)C(=O)c2c(c3ccccc3n2C)-c2ccccc2CO[C@H]1CN(C)C(=O)NC1CCCCC1	none
Cc1cc(C=C2C(=O)c3ccccc3C2=O)c(C)n1-c1cccc(C(=O)O)c1	none
CCN(C[C@H]1N[C@@](C)(C(=O)OC)[C@H]2C(=O)N(Cc3ccccc3)C(=O)[C@@H]12)C(=O)Nc1ccc(F)cc1	none
C/C(=N\NC(=O)c1c(C)nc2ccccn12)c1ccc(O)cc1O	Peg3 prom inh-1 52 | Peg3 prom inh-2 60
O=C(C[C@@H]1C/C=C\C[C@@H](Cc2ccc(F)cc2)C(=O)OC[C@@H](Cc2ccccc2)NC1=O)N[C@H](CO)Cc1ccccc1	Peg3 prom inh-1 63 | Peg3 prom inh-2 inactive
Cc1ccc(-c2cc(N)n[nH]2)cc1	none
COc1ccc(-c2cc3nc4n(c(=O)c3s2)CCC4)cc1	TROY signal inh 62, Peg3 prom inh-1 59, TWEAK Fn14 block 95 | Peg3 prom inh-2 inactive
Cc1cc(C)c(/C=N/NC(=O)c2nnn(-c3nonc3N)c2CN2CCC(C)CC2)c(C)c1	none
O=C(Nc1ccc(CN2CCCCC2)cc1)Nc1ccc(Br)cc1Cl	Peg3 prom inh-1 67 | Peg3 prom inh-2 96
COc1cc(/C=C/C(=O)OCC(=O)NCCc2ccc(F)cc2)ccc1OC(F)F	none
Cc1nc2c(OCc3ccc(OC(F)F)cc3)cccn2c1N(C)C(=O)CCC1CCCC1	Peg3 prom inh-1 65 | Peg3 prom inh-2 54
CN(C)CCCN1c2ccccc2Sc2ccc3ccccc3c21	Peg3 prom inh-1 61 | Peg3 prom inh-2 98
COc1ccc(Cn2c(N)c(C#N)c3nc4ccccc4nc32)cc1	none
Cc1ccc(NC(=S)NC(=O)c2ccc(F)cc2)cc1S(=O)(=O)Nc1ccccc1Cl	Peg3 prom inh-1 55 | Peg3 prom inh-2 58
COC(=O)c1ccc(C(=O)OC)c(NC(=O)COC(=O)CCOc2ccc(C)cc2)c1	none
COC(=O)c1c(NC(=O)c2ccc(S(=O)(=O)N3CC(C)OC(C)C3)cc2)sc2c1CCN(C)C2 (centres undefined)	none
Cc1ccc(C(C)C)c(OCCNC(=O)c2cncc(Br)c2)c1	none
Cc1cc(/C=c2/sc3nc4ccccc4n3c2=O)c(C)n1-c1ccccn1	KKLEB tox -54, TROY signal inh 75, Peg3 prom inh-1 75, TWEAK Fn14 block 83, HIF-2a inh 75 | Peg3 prom inh-2 88
CCOc1ccc2nc(NC(=O)c3ccccn3)sc2c1	TROY signal inh 67, Peg3 prom inh-1 104 | Peg3 prom inh-2 90
COc1ccccc1C(=O)Nc1nc2ccccc2s1	KKLEB tox -95, TROY signal inh 85, Peg3 prom inh-1 104, TWEAK Fn14 block 104, HIF-2a inh 86 | Peg3 prom inh-2 95
CCc1ccc(O)c(CNCCNCc2cc(CC)ccc2O)c1	Peg3 prom inh-1 91 | Peg3 prom inh-2 92
C/C(=N\NC(=O)c1ccc(OC2CCCC2)cc1)c1ccc(O)cc1	none
CN(C)CCCN(C(=O)c1ccc(S(=O)(=O)N2CCc3ccccc3C2)cc1)c1nc2c(F)cccc2s1	none
O=C(C[n+]1ccc(-c2cc(C(=O)Nc3cccc(C(F)(F)F)c3)c3ccccc3n2)cc1)c1cccc([N+](=O)[O-])c1	Peg3 prom inh-1 89 | Peg3 prom inh-2 62
Cc1noc(C)c1CSCC(=O)N(C)CC(=O)Nc1ccc(F)c(F)c1F	none
Cn1c(-c2ccsc2)c(-c2cccs2)c2cc(Br)ccc21	none
Nc1nc2ccc(Cl)cc2cc1C(=O)NCc1ccc(Oc2ccccc2)cc1	none (no result: KKLEB tox, Peg3 prom inh-1, CF NFkB block)
COc1ccc(NS(=O)(=O)c2ccc3ccccc3c2)c2ncccc12	Peg3 prom inh-1 51, CF NFkB block 51 | Peg3 prom inh-2 52
CCc1ccccc1NC(=O)CN(c1ccc(OC)cc1OC)S(=O)(=O)c1ccccc1	none
Cc1nc(-c2cccs2)sc1C(=O)O	none
Cc1nn(C)c(C)c1NC(=O)CSc1nc(Cc2ccccc2)nc2c1cnn2-c1ccccc1	Peg3 prom inh-1 96 | Peg3 prom inh-2 inactive
CCOC(=O)N1CCN(C(=O)C[C@@H]2C[C@@]3(C(=O)OC)CC(C)(C)CC=C3N(Cc3cccc4ccccc34)C2=O)CC1	none (no result: KKLEB tox, TROY signal inh, Peg3 prom inh-1, CF NFkB block, TWEAK Fn14 block)
O=C(C=Cc1ccccc1Cl)c1ccccc1	none
CC(C)CC(NS(=O)(=O)OCC(Cl)(Cl)Cl)c1ccccc1 (centres undefined)	Peg3 prom inh-1 57 | Peg3 prom inh-2 45
COc1cc(C(=O)Nc2nc(OC)c(-c3ccccc3)c(OC)n2)cc(OC)c1OC	Peg3 prom inh-1 50 | Peg3 prom inh-2 43
CC(C)N1CCc2c(sc(NC(=O)Cc3ccccc3)c2C(N)=O)C1	none
O=C1N[C@@H](c2ccccc2)COC(=O)[C@@H](Cc2ccc(F)cc2)CC/C=C/C[C@H]1CC(=O)N(CCO)Cc1ccccc1	Peg3 prom inh-1 52 | Peg3 prom inh-2 47
Cc1cccc(NC(=O)C2CCN(C(=O)NCc3ccccc3)CC2)c1C	none
COc1cc([C@H]2Oc3cc([C@H]4Oc5cc(O)cc(O)c5C(=O)[C@@H]4O)ccc3O[C@@H]2CO)ccc1O	none
CN(C)C(=O)c1ccc(NC(=O)c2cccc(-n3cnnn3)c2)cc1	none
CCOC(=O)CNC(=O)C(CC(N)=O)NC(=O)OC(C)(C)C (centres undefined)	none
COc1cccc(N(C(=O)CS(=O)CC(=O)Nc2ccc(F)cc2)C(C(=O)NC2CCCCC2)c2cccs2)c1 (centres undefined)	Peg3 prom inh-1 60 | Peg3 prom inh-2 inactive
O=C(N/N=C/c1sc(N2CCOCC2)nc1-c1ccccc1)c1cccc(S(=O)(=O)N2CCOCC2)c1	Peg3 prom inh-1 68 | Peg3 prom inh-2 68
COC1=C(Br)C(=O)c2nc(C)ccc2C1=O	Peg3 prom inh-1 107 | Peg3 prom inh-2 100
COCCn1c(N)c(C#N)c2nc3ccccc3nc21	none
Cc1cc(C)nc(NC(=O)c2c(F)c(F)c(F)c(C(=O)Nc3cc(C)cc(C)n3)c2F)c1	Peg3 prom inh-1 90 | Peg3 prom inh-2 72
COc1cc(C(=O)Nc2ccc3oc(-c4cccnc4)nc3c2)cc(OC)c1OC	Peg3 prom inh-1 52 | Peg3 prom inh-2 43
